# According to publication PMC11062922 (Nature Chemical Biology, 2023):
# Like-named read-outs stand apart in the source and are kept apart here.
# Tests used:
# Design in all cases: species or system human, MV4-11 + K-562 + COLO205 + SK-N-BE2 + OVCAR-8
# CIT = conditions: read-out: apparent Kd; compound concentrations: 100 nM and 1000 nM (sheet 'Samples'), CATDS: 0.166280456271373; n = 1
# CSNK1D = conditions: read-out: apparent Kd; compound concentrations: 100 nM and 1000 nM (sheet 'Samples'), CATDS: 0.24593653580007899; n = 1
# CSNK1E = conditions: read-out: apparent Kd; compound concentrations: 100 nM and 1000 nM (sheet 'Samples'), CATDS: 0.167544749669055; n = 1
# MAPK14 = conditions: read-out: apparent Kd, n = 1
# MAPKAPK2 = conditions: read-out: apparent Kd, compound concentrations: 100 nM and 1000 nM (sheet 'Samples'), n = 1
# CDK6 = conditions: read-out: apparent Kd, n = 1
# FYN = conditions: read-out: apparent Kd; compound concentrations:100 nM and 1000 nM (sheet 'Samples'); n = 1
# MAP2K2 = conditions: read-out: apparent Kd; compound concentrations:100 nM and 1000 nM (sheet 'Samples'); n = 1
# PI4KA = conditions: read-out: apparent Kd; compound concentrations:100 nM and 1000 nM (sheet 'Samples'); n = 1
# PIK3C2A = conditions: read-out: apparent Kd; compound concentrations:100 nM and 1000 nM (sheet 'Samples'); n = 1
# PIK3C3 = conditions: read-out: apparent Kd; compound concentrations:100 nM and 1000 nM (sheet 'Samples'); n = 1
# PIK3CB = conditions: read-out: apparent Kd; compound concentrations: 100 nM and 1000 nM (sheet 'Samples'), CATDS: 0.44243244506727197; n = 1
# PIK3CD = conditions: read-out: apparent Kd; compound concentrations: 100 nM and 1000 nM (sheet 'Samples'), CATDS: 0.27438684743153402; n = 1
# PIM2 = conditions: read-out: apparent Kd, n = 1
# PRKDC = conditions: read-out: apparent Kd; compound concentrations:100 nM and 1000 nM (sheet 'Samples'); n = 1
# RIOK2 = conditions: read-out: apparent Kd; compound concentrations:100 nM and 1000 nM (sheet 'Samples'); n = 1
# VDAC3 = conditions: read-out: apparent Kd; compound concentrations:100 nM and 1000 nM (sheet 'Samples'); n = 1
# CDKL5 = conditions: read-out: apparent Kd, compound concentrations: 100 nM and 1000 nM (sheet 'Samples'), n = 1
# MAPK11 = conditions: read-out: apparent Kd; compound concentrations: 100 nM and 1000 nM (sheet 'Samples'), CATDS: 0.67677633408210103; n = 1
# MAPK10 = conditions: read-out: apparent Kd; compound concentrations: 100 nM and 1000 nM (sheet 'Samples'), CATDS: 0.149195814483779; n = 1
# MAPK9 = conditions: read-out: apparent Kd; compound concentrations: 100 nM and 1000 nM (sheet 'Samples'), CATDS: 0.14319279027503101; n = 1
# CDK4 = conditions: read-out: apparent Kd; compound concentrations:100 nM and 1000 nM (sheet 'Samples'); n = 1
# NNT = conditions: read-out: apparent Kd; compound concentrations:100 nM and 1000 nM (sheet 'Samples'); n = 1
# CDK7 = conditions: read-out: apparent Kd; compound concentrations: 100 nM and 1000 nM (sheet 'Samples'), CATDS: 0.117624966951351; n = 1
# ERCC2 = conditions: read-out: apparent Kd; compound concentrations: 100 nM and 1000 nM (sheet 'Samples'), CATDS: 0.117960560736162; n = 1
# FER = conditions: read-out: apparent Kd; compound concentrations: 100 nM and 1000 nM (sheet 'Samples'), CATDS: 0.13650868273140601; n = 1
# GAK = conditions: read-out: apparent Kd; compound concentrations: 100 nM and 1000 nM (sheet 'Samples'), CATDS: 0.12538076296612899; n = 1
# PIK3CA = conditions: read-out: apparent Kd; compound concentrations: 100 nM and 1000 nM (sheet 'Samples'), CATDS: 0.31694320747902399; n = 1
# TNK1 = conditions: read-out: apparent Kd; compound concentrations: 100 nM and 1000 nM (sheet 'Samples'), CATDS: 0.145879794624587; n = 1
# TNK2 = conditions: read-out: apparent Kd; compound concentrations: 100 nM and 1000 nM (sheet 'Samples'), CATDS: 0.149039092060825; n = 1
# [1] = compound concentrations:100 nM and 1000 nM (sheet 'Samples')
structure (smiles),measurement,setting,value
Fc1ccc(-c2nn3cccc(F)c3c2-c2ccncc2)cc1 [GW475620X],potency estimated from few doses,CIT,1690 nM
same,potency estimated from few doses,CSNK1D,751 nM
same,potency estimated from few doses,CSNK1E,1660 nM
same,potency estimated from few doses,"MAPK14; compound concentrations: 100 nM and 1000 nM (sheet 'Samples'), CATDS: 0.21797862519498301",934 nM
same,potency estimated from few doses,MAPKAPK2; CATDS: 0.22915733614063999,851 nM
O=c1cc(N2CCOCC2)nc2n(Cc3cccc(F)c3)ccn12 [GSK2297430A],potency estimated from few doses,CDK6; [1],2000 nM
same,potency estimated from few doses,FYN,1140 nM
same,potency estimated from few doses,MAP2K2,1780 nM
same,potency estimated from few doses,MAPK14; [1],1450 nM
same,potency estimated from few doses,PI4KA,1610 nM
same,potency estimated from few doses,PIK3C2A,2440 nM
same,potency estimated from few doses,PIK3C3,235 nM
same,potency estimated from few doses,PIK3CB,31.5 nM
same,potency estimated from few doses,PIK3CD,68.1 nM
same,potency estimated from few doses,PIM2; [1],1670 nM
same,potency estimated from few doses,PRKDC,1130 nM
same,potency estimated from few doses,RIOK2,1490 nM
same,potency estimated from few doses,VDAC3,1830 nM
Cl.Nc1c(C(=O)c2cccc(-c3ccncc3)c2)cnn1-c1ccc(F)cc1F [RO1166300-001],potency estimated from few doses,CDKL5; CATDS: 0.17547829897004599,1830 nM
same,potency estimated from few doses,MAPK11,82.3 nM
same,potency estimated from few doses,"MAPK14; compound concentrations: 100 nM and 1000 nM (sheet 'Samples'), CATDS: 0.205012911986655",1060 nM
same,potency estimated from few doses,MAPKAPK2; CATDS: 0.2534240729319,584 nM
Cl.Cn1c(=O)c(Oc2ccc(F)cc2F)cc2cnc(N[C@H]3CCOC3)nc21 [RO3311017-001],potency estimated from few doses,CDKL5; CATDS: 0.14258501509608601,1540 nM
same,potency estimated from few doses,MAPK10,1260 nM
same,potency estimated from few doses,"MAPK14; compound concentrations: 100 nM and 1000 nM (sheet 'Samples'), CATDS: 0.62465881952288804",19.2 nM
same,potency estimated from few doses,MAPK9,1510 nM
same,potency estimated from few doses,MAPKAPK2; CATDS: 0.37042886154437599,54.5 nM
O=C(Nc1n[nH]c2cc(-c3ccccc3F)ccc12)C1CC1 [SB-733371],potency estimated from few doses,"CDK6; compound concentrations: 100 nM and 1000 nM (sheet 'Samples'), CATDS: 0.50989905801732505",1670 nM
same,potency estimated from few doses,"PIM2; compound concentrations: 100 nM and 1000 nM (sheet 'Samples'), CATDS: 0.49047797816886901",1800 nM
O=C1NC(=O)C(c2ccc(Cl)cc2)=C1Nc1ccc(O)cc1 [SB-340867],potency estimated from few doses,CDK4,1970 nM
same,potency estimated from few doses,NNT,1720 nM
Nc1c(C(=O)c2cccc(C(O)CO)c2)cnn1-c1ccc(F)cc1 (centres unmarked) [RO3200567-000],potency estimated from few doses,CDK7,1730 nM
same,potency estimated from few doses,ERCC2,1710 nM
same,potency estimated from few doses,FER,1200 nM
same,potency estimated from few doses,GAK,1460 nM
same,potency estimated from few doses,PIK3CA,285 nM
same,potency estimated from few doses,TNK1,1040 nM
same,potency estimated from few doses,TNK2,993 nM
